Experimental data taken from the supplement of paper PMC13380429.

Tested on: Vero E6 infected with SARS-CoV-2
Assay: inhibition of SARS-CoV-2 cytopathic effect; higher = more antiviral protection, active = above 15
Details: 48 h

Measured: inhibition of SARS-CoV-2 cytopathic effect

OCCN1CCN(CCCN2c3ccccc3Sc3ccc(Cl)cc32)CC1 [perphenazine]
inactive: 1 nM 1.39% | 8.33 nM 1.94% | 100 nM 0.83% | 833.33 nM -2.86% | 10000 nM 2.67%

CCNC1(C(N)=O)CCN(c2ncnc3c2nc(-c2ccccc2Cl)n3-c2ccc(Cl)cc2)CC1
inactive: 1 nM -2.1% | 8.33 nM 0.22% | 100 nM 1.6% | 833.33 nM 7.17% | 10000 nM -0.26%

CC(=O)Nc1ccc(S(=O)(=O)Nc2ccc([N+](=O)[O-])cc2)cc1 [sulfanitran]
inactive: 1 nM -1.18% | 8.33 nM -2.16% | 100 nM 0.76% | 833.33 nM 0.27% | 10000 nM -4.49%

CC(C)(Cc1ccc2ccccc2c1)NC[C@@H](O)COc1cccc(Cl)c1C#N
active: 10000 nM 62.5%
inactive: 1 nM -1.61% | 8.33 nM 0.41% | 100 nM 0.1% | 833.33 nM 2.49%

C=CC(=O)N1CCC[C@@H](n2nc(-c3ccc(Oc4ccccc4)cc3)c3c(N)ncnc32)C1 [ibrutinib]
inactive: 1 nM -2.27% | 8.33 nM -1.2% | 100 nM 0.01% | 833.33 nM -0.37% | 10000 nM 1.62%

COc1ccc2cccc(CCNC(C)=O)c2c1 [agomelatine]
inactive: 1 nM -0.83% | 8.33 nM 0.82% | 100 nM -2.18% | 833.33 nM -1.63% | 10000 nM 0.7%

COc1cc(OC2CCN(C)CC2)ccc1Nc1ncc2c(n1)n(C1CCCC1)c(=O)n2C
inactive: 1 nM 1.63% | 8.33 nM 2.01% | 100 nM -2.6% | 833.33 nM 0.1% | 10000 nM 11.1%

O=c1c(O)c(-c2ccc(O)cc2)oc2cc(O)cc(O)c12 [kaempferol]
inactive: 1 nM -3.6% | 8.33 nM 12% | 100 nM -1.58% | 833.33 nM 1.56% | 10000 nM 11.2%

CC(=O)NC[C@H]1CN(c2ccc(-c3ccc(CNCc4cnn[nH]4)cc3)c(F)c2)C(=O)O1 [radezolid]
inactive: 1 nM -1.38% | 8.33 nM 0.58% | 100 nM 2.16% | 833.33 nM -0.64% | 10000 nM 2.43%

N[C@@H](Cc1ccc(O)cc1)C(=O)O [plovamer-acetate]
inactive: 1 nM -8.12% | 8.33 nM -7.1% | 100 nM -9.88% | 833.33 nM -9.04% | 10000 nM -5.19%

CCCCCCCCCCCCCCCC(=O)OC[C@H](O)[C@H]1OC(=O)C(O)=C1O [L-ascorbyl-6-palmitate]
inactive: 1 nM 2.02% | 8.33 nM 0.04% | 100 nM 0.01% | 833.33 nM 0.96% | 10000 nM -0.63%

C=CCNc1nc(NCC=C)nc(N2CCN(C(c3ccc(F)cc3)c3ccc(F)cc3)CC2)n1 [almitrine]
inactive: 1 nM -6.44% | 8.33 nM -3.95% | 100 nM -7.43% | 833.33 nM -4.59% | 10000 nM -8.59%

N#C/C(=C\c1cccn1S(=O)(=O)c1cccc([N+](=O)[O-])c1)S(=O)(=O)c1ccc(F)cc1
inactive: 1 nM -0.59% | 8.33 nM -0.34% | 100 nM -0.6% | 833.33 nM -2% | 10000 nM -0.73%

CC(=O)Nc1ccc(S(=O)(=O)c2ccc(NC(C)=O)cc2)cc1 [acedapsone]
inactive: 1 nM -1.54% | 8.33 nM -3.01% | 100 nM -3.82% | 833.33 nM -1.51% | 10000 nM 5.34%

CCC(C)(C)C(=O)C(=O)N1CCC[C@H]1C(=O)OCCCc1cccnc1
inactive: 1 nM 0.46% | 8.33 nM 0.86% | 100 nM 1.28% | 833.33 nM -0.32% | 10000 nM 1.17%

CCCCN1[C@@H]2CC[C@H]1C[C@@H](OC(c1ccc(F)cc1)c1ccc(F)cc1)C2
inactive: 1 nM -4.04% | 8.33 nM 0.46% | 100 nM 3.9% | 833.33 nM 2.41%
active: 10000 nM 37%

COc1cccc(C2(O)CCCCC2CN(C)C)c1 (stereo not given)
inactive: 1 nM 3.29% | 8.33 nM 6.35% | 100 nM 2.41% | 833.33 nM -2.01% | 10000 nM -5.31%

O=C1C=C2C=C[C@@H]3C[C@@]2(O1)[C@H]1CCCCN31 [securinine]
inactive: 1 nM 0.7% | 8.33 nM 3.64% | 100 nM 2.11% | 833.33 nM 7.21%
active: 10000 nM 18.4%

O=C(Nc1ccc(S(=O)(=O)Nc2ccccc2Cl)c(Cl)c1)c1ccccn1
inactive: 1 nM 0.59% | 8.33 nM 0.83% | 100 nM -1.92% | 833.33 nM 2.48% | 10000 nM 0.25%

Cn1ccc2cc(NC(=O)Nc3cccnc3)ccc21
inactive: 1 nM -1.98% | 8.33 nM -2.46% | 100 nM 0.51% | 833.33 nM -1.88% | 10000 nM 1.94%

CCCCCCCCCCCCCCCC[N+](C)(C)Cc1ccccc1 [benzyldimethylhexadecylammonium]
inactive: 1 nM 2.1% | 8.33 nM 0.11% | 100 nM -1.57% | 833.33 nM -0.97% | 10000 nM -13.2%
